IL1B secr inh – blocks inflammasome-driven IL-1 beta release | 4.7% of 360,000 active | activity change, % at 57.5 µM | THP-1 LPS/ATP IL-1B secretion, AlphaLISA, 16 h; stronger effect = lower value; in the data active = activity change below about -50%; inconclusive = mostly about -30% to -49%
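Secreted IL-1B measured by AlphaLISA bead assay after 16 h compound exposure of THP-1 cells; compounds (final up to 57.5 uM) added 1 h before LPS (250 ng/mL) and ATP (1.25 mM) stimulation; lower signal means less secretion.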
DT40 TDP1 no CPT – qHTS for Inhibitors of human tyrosyl-DNA phosphodiesterase 1 (TDP1): qHTS in cells in absence of CPT; DT40 Tdp1-/- hTDP1 cells, no CPT, ATP luminescence, 48 h; Potency, µM (titrated, usually from 46.2 µM), actives largely listed as inhibitors; 15% of 420,000 active; AID 686978, 2013; also: nearly all actives have a fitted effect of over 55% in size
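Seeded 400 DT40-hTDP1 cells/well (vehicle DMSO, no 20 nM CPT); pinned compounds; ≥48 hr at 37 °C; CellTiter-Glo luminescence as viability measure.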
HT1080NT lethal – kills 2HG-producing HT-1080-NT fibrosarcoma cells; HT-1080-NT fibrosarcoma viability, CellTiter-Glo ATP luminescence, 48 h; Potency, µM (doses to about 46.1 µM), usual class: cytotoxic; 1.6% of 360,000 active; AID 686970;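 also: NT is the 2HG producing partner of a matched IDH1 knockdown line; nearly all actives have a fitted effect of over 55% in size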
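Compounds were tested in concentration-response format on HT-1080-NT cells for 48 hours at 37 degrees C. Cell viability came from CellTiter-Glo luminescence; curves were classified by r2, response magnitude and activity.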
TDP1 cell CPT – DT40-hTDP1 cell growth loss with CPT; chicken DT40 Tdp1-/-;hTDP1 cells + 20 nM CPT, ATP luminescence, 48 h; AID 686979; 12% of 420,000 active; Potency, µM (doses to about 46.2 µM), usual class: inhibitors; also: nearly all actives have a fitted effect of over 55% in size
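Cell growth measured by CellTiter-Glo luminescence after a minimum 48 h, 37 C compound exposure with 20 nM CPT in Tdp1-knockout DT40 cells stably expressing hTDP1, seeded 400/well; qHTS titration format.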
HT1080 IDH1KD tx – kills HT-1080 cells with IDH1 knockdown; HT-1080 IDH1 knockdown viability, ATP luminescence, 48 h; Potency, µM (series often up to 46.1 µM), usual class: cytotoxic; 2% of 360,000 active
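Using the IDH1-knockdown HT-1080 line run in the same batch and compound series as the NT line, viability after 48 h at 37 °C was determined by CellTiter-Glo luminescence and expressed as % activity.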
ELG1 repair inh – blocks ELG1-dependent DNA repair in HEK293T cells; HEK293T ELG1-luciferase reporter, luminescence, 16 h; DNA damage induced by 5-fluorouridine; AID 504467; Potency, µM (highest dose often 46.1 µM), most hits filed as inhibitors; 2.3% of 330,000 active; also: nearly all actives have a fitted effect of over 55% in size
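DMSO vehicle served as the neutral condition. Each well held 2,000 cells given 5-fluorouridine plus compound; after 16 hr at 37 °C/5% CO2, ONE-Glo was added and luciferase measured 30 min later.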
Of the large screens only hits and unclear results are named; the others gave an inactive call. In the library only some 19% were active in any assay of this set; here they are far more common. Unless noted, calls follow the shape of the dose curve; as a rule, active = well fitted curve in the direction sought with a large enough effect; inconclusive = small, poorly fitted or top-dose-only effect, or another doubt; inactive = no such curve, though single readings can be large; an effect the other way counts as inactive or inconclusive.

CC(C)C[C@H](N)c1nnc(SCC(=O)Nc2ccc(Br)cc2)o1	none
CCOC(=O)c1sc(NNC(=O)c2ccc(C)cc2)nc1C	DT40 TDP1 no CPT inconclusive
COc1ccc(-c2csc(NC(=O)C3CSC4(C)CCC(=O)N34)n2)c(OC)c1 (stereo not drawn)	IL1B secr inh -71, DT40 TDP1 no CPT 23µM, TDP1 cell CPT inconclusive, ELG1 repair inh inconclusive
CC(=O)NC1=NN(C(C)=O)C(C)(c2ccco2)S1 (stereo not drawn)	HT1080NT lethal inconclusive, HT1080 IDH1KD tx 23µM
COc1ccc(C2=NN(CN3C(=O)C(=O)c4ccccc43)C(c3ccc(Br)cc3)C2)cc1 (stereo not drawn)	IL1B secr inh -79, DT40 TDP1 no CPT 6.5µM, TDP1 cell CPT 16µM, ELG1 repair inh inconclusive
CN1CCN(S(=O)(=O)c2ccc(NC(=O)Nc3cccc(Cl)c3)cc2)CC1	DT40 TDP1 no CPT inconclusive, HT1080NT lethal 21µM, TDP1 cell CPT inconclusive, HT1080 IDH1KD tx 18µM
Cc1ccc(-n2[nH]c(C)c(/C=N/NC(=O)c3ccc(O)cc3O)c2=O)cc1	DT40 TDP1 no CPT 5.2µM, HT1080NT lethal 2.1µM, TDP1 cell CPT 12µM, HT1080 IDH1KD tx 10µM
O=C(Nc1nc(-c2ccccn2)cs1)c1ncc(Cl)c(Cl)c1Cl	DT40 TDP1 no CPT 3.3µM, HT1080 IDH1KD tx inconclusive
Cc1ccc(-c2nnc(SCC(=O)c3ccc(Cl)cc3)n2-c2ccccc2)cc1	DT40 TDP1 no CPT 8.2µM, TDP1 cell CPT 4.6µM (no result: IL1B secr inh, HT1080NT lethal, HT1080 IDH1KD tx, ELG1 repair inh)
Cc1cccc(OCC(O)Cn2c(=N)n(Cc3ccccc3)c3ccccc32)c1 (stereo not drawn)	IL1B secr inh -54, DT40 TDP1 no CPT 21µM, TDP1 cell CPT inconclusive, ELG1 repair inh inconclusive
Cc1ccc(C)c(NC(=O)CN(C)C(=O)CSC(C)C(=O)Nc2cc(C)on2)c1 (stereo not drawn)	none
COCCCNC(=S)NCCNc1nc2cc(C)cc(C)c2cc1C#N	IL1B secr inh inconclusive, DT40 TDP1 no CPT inconclusive, TDP1 cell CPT inconclusive
COc1ccc2c(c1)c1c(n2C)[C@@H]2CC=C(CO)[C@@H](C1)N2C	none
COc1ccc(S(=O)(=O)N(CCN2CCOCC2)Cc2cc(OC)ccc2OC)cc1	IL1B secr inh inconclusive, DT40 TDP1 no CPT 13µM
CCOc1ccc(-c2nnc(SCC(=O)c3ccc(F)cc3)n2-c2ccccc2)cc1	DT40 TDP1 no CPT inconclusive, TDP1 cell CPT 13µM (no result: IL1B secr inh, HT1080NT lethal, HT1080 IDH1KD tx, ELG1 repair inh)
Cc1cccc(C(=O)NC2CCN(CC(=O)NCc3ccccc3F)CC2)c1	none
Cc1c(Cl)ccc2c(C(=O)NCCCn3nccc3C)cc(-c3ccccn3)nc12	DT40 TDP1 no CPT inconclusive, TDP1 cell CPT 21µM, ELG1 repair inh 18µM
O=c1[nH]c(CSc2ncccn2)nc2c1cnn2-c1ccccc1	none
CCn1c(SCc2ccc(C#N)cc2)nnc1-c1cccc(Cl)c1	IL1B secr inh -73, ELG1 repair inh inconclusive
CCC1CCc2c(sc(NC(=O)C3c4ccccc4Oc4ccccc43)c2C(=O)OC)C1 (stereo not drawn)	DT40 TDP1 no CPT 10µM, TDP1 cell CPT inconclusive (no result: IL1B secr inh, HT1080NT lethal, HT1080 IDH1KD tx, ELG1 repair inh)
CC(C)Oc1ccc(C(=O)N2CCC(c3nc4ccccc4s3)CC2)cc1	DT40 TDP1 no CPT inconclusive (no result: IL1B secr inh, HT1080NT lethal, HT1080 IDH1KD tx, ELG1 repair inh)
O=C(Nc1nnc([C@@H]2C[C@H](O)[C@@H](CO)O2)s1)c1cccc(OC(F)(F)F)c1	none (no result: ELG1 repair inh)
Nc1nc(SCC(=O)N2CCOCC2)[nH]c(=O)c1-c1ccccc1	none
COc1ccc(Cc2nc(-c3ccc(Cl)cc3)no2)cc1	ELG1 repair inh inconclusive
CCOC(=O)Cn1c(=O)oc2cc(S(=O)(=O)N3CCC(C(=O)OCC)CC3)ccc21	none (no result: IL1B secr inh, HT1080NT lethal, HT1080 IDH1KD tx, ELG1 repair inh)
O=S(=O)(c1ccc(S(=O)(=O)N2CCCC2)cc1)N1CCCCCC1	none
CNC(=S)N/N=C(\C)c1ccc(Cl)c(Cl)c1	DT40 TDP1 no CPT 5.2µM, TDP1 cell CPT 4.1µM
O=C(COC(=O)c1ccc(Cl)c([N+](=O)[O-])c1)Nc1ccccc1OC(F)F	TDP1 cell CPT inconclusive
CCOC(=O)N1CCC(NC(=O)c2cnn(-c3cccc(F)c3)c2-n2cccc2)CC1	DT40 TDP1 no CPT 18µM, TDP1 cell CPT inconclusive (no result: IL1B secr inh, HT1080NT lethal, HT1080 IDH1KD tx, ELG1 repair inh)
CCCCCCNc1c(C(=O)OCC)c(=O)[nH]c2ccccc12	DT40 TDP1 no CPT inconclusive, TDP1 cell CPT 16µM
CC(NC(=O)c1ccc(F)cc1)c1ccc2c(c1)CCCC2 (stereo not drawn)	DT40 TDP1 no CPT 13µM, TDP1 cell CPT 21µM
COC(=O)CSc1nccc(C)n1	ELG1 repair inh inconclusive
N#Cc1ccccc1OCC(=O)Nc1cccc(S(=O)(=O)N2CCCCCC2)c1	DT40 TDP1 no CPT 21µM, TDP1 cell CPT inconclusive, ELG1 repair inh 18µM
Cc1ccc(CNC(=O)c2ccc3c(O)c(S(=O)(=O)c4ccc(Cl)cc4)c(=O)[nH]c3c2)cc1	none (no result: IL1B secr inh, HT1080NT lethal, HT1080 IDH1KD tx, ELG1 repair inh)
